Measurements as given in PubChem BioAssay (NCATS).
Records with an inconclusive call do not appear. Entries that show only a call come without a potency. Active and inactive are the calls of the source. Calls come from the whole dose curve; as a rule, active = well fitted inhibition curve with a large enough effect; inconclusive = small, poorly fitted or top-dose-only effect; inactive = no such curve, though single readings can be large or run the other way.

These molecules were tested against Muscarinic acetylcholine receptor M1 (Rattus norvegicus) (UniProt P08482) (assay: qHTS Assay for Antagonists of Acetylcholine Muscarinic M1 Receptor: Measurement of IP-One Response (AID 944; note: nearly all actives have a fitted effect of over 75% in size)). Details: CHO-M1 cells, IP-One HTRF, antagonist mode; series mostly up to 46.1 µM.
Muscarinic acetylcholine receptor M1 (Rattus norvegicus), sequence (P08482 whole entry, looked up): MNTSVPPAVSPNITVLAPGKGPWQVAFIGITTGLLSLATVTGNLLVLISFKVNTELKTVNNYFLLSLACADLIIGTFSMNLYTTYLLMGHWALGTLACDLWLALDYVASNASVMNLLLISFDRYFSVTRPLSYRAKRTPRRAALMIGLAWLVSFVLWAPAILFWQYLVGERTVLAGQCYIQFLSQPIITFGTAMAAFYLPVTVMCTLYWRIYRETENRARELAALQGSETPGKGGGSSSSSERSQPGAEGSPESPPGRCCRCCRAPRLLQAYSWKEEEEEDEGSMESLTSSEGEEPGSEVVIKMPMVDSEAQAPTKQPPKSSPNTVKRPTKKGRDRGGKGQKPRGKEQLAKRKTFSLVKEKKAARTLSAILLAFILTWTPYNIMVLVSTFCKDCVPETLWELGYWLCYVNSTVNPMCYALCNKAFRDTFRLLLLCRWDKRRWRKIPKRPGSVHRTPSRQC
Outline: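 M1-CHO (rat), 2000 cells/well, overnight recovery; cpd 10 min; carbachol EC80 (200 nM), 30 min, HEPES buffer + 50 mM LiCl pH 7.4; IP-One HTRF, Ex 337, Em 620/665 nm.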
With `NCCS(=O)(=O)O` the Potency was “inactive”. For `CCOC(=O)Nc1ccc(NCc2ccc(F)cc2)nc1N`, the Potency was “inactive”. In the case of `Cc1ccc(C(=O)Nc2ccc(S(=O)(=O)O)c3cc(S(=O)(=O)O)cc(S(=O)(=O)O)c23)cc1NC(=O)c1cccc(NC(=O)Nc2cccc(C(=O)Nc3cc(C(=O)Nc4ccc(S(=O)(=O)O)c5cc(S(=O)(=O)O)cc(S(=O)(=O)O)c45)ccc3C)c2)c1`, the Potency is reported as “inactive”. With `CCCCc1oc2ccccc2c1C(=O)c1cc(I)c(OCCN(CC)CC)c(I)c1` the Potency was “inactive”.

These molecules were tested against Pyruvate kinase (Leishmania mexicana) (UniProt Q27686) (assay: qHTS Validation Assay for Inhibitors of Leishmania Mexicana Pyruvate Kinase (AID 945; note: potency is the fitted concentration of half-maximal effect)). Details: purified L. mexicana pyruvate kinase, enzyme activity, E451W mutant enzyme; series mostly up to 57.5 µM.
Pyruvate kinase (Leishmania mexicana), sequence (Q27686 2-499 E452W): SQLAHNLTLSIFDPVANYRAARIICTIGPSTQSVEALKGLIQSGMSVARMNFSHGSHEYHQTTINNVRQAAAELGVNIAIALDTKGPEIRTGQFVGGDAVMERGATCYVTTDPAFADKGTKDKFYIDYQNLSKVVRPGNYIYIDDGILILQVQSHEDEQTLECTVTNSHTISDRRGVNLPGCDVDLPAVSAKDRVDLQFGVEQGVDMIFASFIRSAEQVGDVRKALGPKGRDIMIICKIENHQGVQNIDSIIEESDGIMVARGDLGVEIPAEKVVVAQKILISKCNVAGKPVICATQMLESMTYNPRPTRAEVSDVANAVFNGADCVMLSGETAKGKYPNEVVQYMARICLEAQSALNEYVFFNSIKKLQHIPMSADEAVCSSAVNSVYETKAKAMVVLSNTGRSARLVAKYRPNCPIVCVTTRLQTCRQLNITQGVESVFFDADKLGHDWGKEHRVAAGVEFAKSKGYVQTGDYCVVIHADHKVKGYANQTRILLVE
Outline: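 The enzyme is a highly purified E451W mutant of LmPYK used at 0.2 nM. It converts 0.5 mM PEP and 0.1 mM ADP over 1 h at room temperature; product ATP is quantified by luciferase luminescence relative to DMSO controls.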
In the case of `NCCS(=O)(=O)O`, the Potency is reported as “inactive”. For `CCOC(=O)Nc1ccc(NCc2ccc(F)cc2)nc1N`, the Potency was “inactive”. `NC(=O)NO` was tested, and the Potency was “inactive”. For `O=C(c1ccc(OCCN2CCCCC2)cc1)c1c(-c2ccc(O)cc2)sc2cc(O)ccc12`, the Potency was “inactive”. In the case of `O=c1c(O)c(-c2ccc(O)c(O)c2)oc2cc(O)cc(O)c12`, the Potency is reported as “inactive”. With `CCc1cccc2c3c([nH]c12)C(CC)(CC(=O)O)OCC3` (stereo not given) the Potency was “inactive”. For `Cc1ccc(C(=O)Nc2ccc(S(=O)(=O)O)c3cc(S(=O)(=O)O)cc(S(=O)(=O)O)c23)cc1NC(=O)c1cccc(NC(=O)Nc2cccc(C(=O)Nc3cc(C(=O)Nc4ccc(S(=O)(=O)O)c5cc(S(=O)(=O)O)cc(S(=O)(=O)O)c45)ccc3C)c2)c1`, the Potency was “inactive”. For `Cn1ccc2cc3c(cc21)CCN3C(=O)Nc1cccnc1`, the Potency was 7.94 µM (active). With `CN(C)CCOC(c1ccccc1)c1ccccc1` the Potency was “inactive”. In the case of `Cc1cn([C@H]2C=C[C@@H](CO)O2)c(=O)[nH]c1=O`, the Potency is reported as “inactive”. With `CN1CCN(CCCN2c3ccccc3Sc3ccc(Cl)cc32)CC1` the Potency was “inactive”.
